This passage reports AC50 and activity, negative = inhibition results from PubChem BioAssay AID1851 (National Center for Advancing Translational Sciences (NCATS), 2009).

As usually defined, the AC50 is the concentration at which the activity in the assay is half-maximal.

Each structure is given as a SMILES string. About 5,700 (36%) of roughly 16,000 compounds were called active. Inconclusive results (about 24%) are left out. This is one part of the list. Unmarked numbers belong to inactive results. Calls follow the shape of the dose curve; as a rule, active = well fitted curve in the direction sought with a large enough effect; inconclusive = small, poorly fitted or top-dose-only effect, or effect the other way; inactive = no such curve, though single readings can be large or run the other way.
% is scaled to controls: 0 for no effect and ±100 for the full control effect.

Sequence of Cytochrome P450 1A2 (Homo sapiens) (P05177 whole entry, looked up): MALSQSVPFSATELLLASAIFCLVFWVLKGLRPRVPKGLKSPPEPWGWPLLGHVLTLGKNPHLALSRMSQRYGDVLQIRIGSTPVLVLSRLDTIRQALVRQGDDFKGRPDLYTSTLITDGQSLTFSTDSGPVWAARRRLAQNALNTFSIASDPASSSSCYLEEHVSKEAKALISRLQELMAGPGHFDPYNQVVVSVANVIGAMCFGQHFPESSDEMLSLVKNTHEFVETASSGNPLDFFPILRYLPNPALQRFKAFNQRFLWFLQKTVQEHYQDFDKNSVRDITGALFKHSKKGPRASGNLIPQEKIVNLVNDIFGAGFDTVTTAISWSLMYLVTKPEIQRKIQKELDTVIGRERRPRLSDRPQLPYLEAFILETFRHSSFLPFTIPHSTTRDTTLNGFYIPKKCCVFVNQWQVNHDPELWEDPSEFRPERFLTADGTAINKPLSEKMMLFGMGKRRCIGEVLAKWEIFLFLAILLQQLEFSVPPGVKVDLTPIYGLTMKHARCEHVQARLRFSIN

This assay has as its target Cytochrome P450 1A2 (Homo sapiens) (UniProt P05177). The assay is described as follows: Cytochrome panel assay with activity outcomes. The note with it: recombinant CYP, pro-luciferin dealkylation, luminescence, p450-cyp1a2; series mostly up to 57.1 µM.
With `Cc1ccc(-c2ccc(=O)n(CC(=O)NCCN3CCCCC3C)n2)cc1` (stereo not given), the AC50 entry is “inactive”.

For `N#Cc1cccc(-c2nccc(-n3ccnc3)n2)c1`, the AC50 was 0.2 µM (active).

In the case of `CN1C(=O)C(CC(N)=O)N(NC(=O)c2ccc(Cl)cc2)C1=S` (stereo not given), the AC50 entry is “inactive”.

`N=C1[C@@H](O)[C@]2(I)c3ccccc3N3C(=N)[C@H](O)[C@@H]4c5ccccc5N1[C@@H]4[C@@H]32`: the AC50 is 2.51 µM (active).

Turning to `COc1cccc(C(=O)Nc2ccc(-c3nnc(-c4ccco4)o3)cc2)c1`, the AC50 entry was “inactive”.

Take `COc1ncc2nc(-c3cccs3)c(=O)n(C)c2n1`: the AC50 is 2 µM (active).

In the case of `COc1ccc(-n2c(=O)[nH]cc(C(=O)Nc3ccc4c(c3)OCCO4)c2=O)cc1`, the AC50 result is “inactive”.

Regarding `CCCCCCN1Cc2ccccc2C1`, the AC50 was 12.6 µM (active).

Regarding `O=C(NCc1ccccc1)c1ccc(S(=O)(=O)N2CCCc3ccccc32)cc1`, the AC50 result is “inactive”.

As for `Cc1nn(-c2ccccc2)c(Cl)c1/C=N/NC(=O)c1ccco1`, the AC50 was 7.08 µM (active).

As for `CN(Cc1cc(C(C)(C)C)cc(Br)c1O)Cc1cc(C(C)(C)C)cc(Br)c1O`, the AC50 was 3.16 µM (active).

As for `COc1cc([C@H](O)CO)ccc1O`, the AC50 result was “inactive”.

With `CC(C)CO/N=C1/C[C@@H](O)[C@@H](O)[C@@H]2[C@@H]3C(=O)N(C[C@@H]4CCCO4)C(=O)[C@H]3CC[C@H]12`, the activity, negative = inhibition was -4.99% [at 11.4 µM].

As to `Cc1ccc(C(CC(N)=O)c2ccco2)cc1` (stereo not given), the AC50 result was “inactive”.

`COc1cc2c3cc1Oc1cc(ccc1O)C[C@@H]1c4c(cc(OC)c(O)c4Oc4ccc(cc4)C[C@H]3[N+](C)(C)CC2)CC[N+]1(C)C`: the activity, negative = inhibition is -5.47% [at 11.4 µM].

With `CCOC(=O)/C(C(N)=NCCCO)=C(/O)c1ccccc1`, the AC50 entry is “inactive”.

As for `C#CCCCO/N=C1/[C@H]2O[C@@H]2[C@@H](O)[C@H]2[C@H]1CCn1c(=O)n(Cc3cc4c(cc3Cl)OCO4)c(=O)n12`, the activity, negative = inhibition is 1.39% [at 11.4 µM].

With `O=c1c(-c2cccs2)nc2cnc(Oc3cccc(Cl)c3)nc2n1C[C@H]1CCCO1`, the AC50 is 3.16 µM (active).

In the case of `COc1ccccc1N1CCN(CCCNc2cc(=O)n(C)c(=O)n2C)CC1`, the AC50 entry is “inactive”.

Turning to `Cc1cccc(NC(=O)Cn2c(=O)oc3ccccc32)c1`, the AC50 was 15.8 µM (active).

Take `CC(=O)OC[C@@H]1O[C@@H](O/N=C2/C[C@@H](O)[C@@H](O)[C@@H]3[C@@H]4C(=O)N(Cc5ccccc5)C(=O)[C@H]4CC[C@@H]23)[C@H](OC(C)=O)[C@H](OC(C)=O)[C@@H]1OC(C)=O`: the activity, negative = inhibition was -3.54% [at 11.4 µM].

Consider `CN(C)CC[C@H](c1ccc(Br)cc1)c1ccccn1`, for which the AC50 result was “inactive”.

`CN1/C(=C\C=[N+](C)c2ccccc2)C(C)(C)c2ccccc21`: the AC50 entry was “inactive”.

In the case of `COc1ccc(-c2nnc(-c3cccnc3)o2)cc1`, the AC50 is 12.6 µM (active).

On to `Cc1cc(C)cc(Oc2coc3cc(OC(=O)c4cccs4)ccc3c2=O)c1`, for which the AC50 is 2 µM (active).

On to `COC(=O)N1CCC2(CCCN(Cc3cc(C(F)(F)F)cc(C(F)(F)F)c3)C2)CC1`, for which the AC50 entry was “inactive”.

For the molecule `CCCc1cc2c(cc1NC(=O)c1ccccc1C)OCO2`, the AC50 was 2.24 µM (active).

For `FC(F)(F)c1ccccc1-c1nc(NC2CC2)c2ccccc2n1`, the AC50 was 0.398 µM (active).

Regarding `CCN(CC)C(=O)CSc1nnc(C2CCCCC2)o1`, the AC50 result was “inactive”.

As for `C#CCSc1n[nH]c(-c2ccco2)n1`, the AC50 was 2 µM (active).

As to `Cc1nc(C(=O)Nc2cccc(Cl)c2Cl)nn1-c1cc(OC(C)C)c(Cl)cc1Cl`, the AC50 entry was “inactive”.

With `CO/N=C(/CNC(=O)c1ccc(Cl)cc1Cl)c1ccc(Cl)cc1`, the AC50 was 2.51 µM (active).

Take `CCN(CC)C(=O)c1cc2cc([N+](=O)[O-])ccc2s1`: the AC50 was 2 µM (active).

Turning to `C/C=C\C1=C(CO)[C@H](O)[C@H]2OC2[C@@H]1O` (stereo not given in full), the activity, negative = inhibition was -5.28% [at 11.4 µM].

On to `CC(C)[C@H](NC(=O)OC(C)(C)C)[C@@H](O)CC(=O)OC(C)(C)C`, for which the activity, negative = inhibition was -7.19% [at 11.4 µM].

Regarding `Oc1c(CN2CCOCC2)cc(-c2ccccc2)cc1CN1CCOCC1`, the AC50 result is “inactive”.

`Clc1ccc(CSc2nccn2Cc2ccccc2)cc1`: the AC50 is 25.1 µM (active).

As to `CCOC(=O)c1cnn(CCOC(=O)C(C)(C)C)c1NC(=O)C(C)(C)C`, the AC50 entry was “inactive”.

For `Clc1cccc(Oc2cnc3ccccc3n2)c1`, the AC50 is 2.51 µM (active).

Regarding `O=c1[nH][nH]c(C(F)(F)F)c1C=Nc1ccccc1`, the AC50 was 4.47 µM (active).

Consider `N#Cc1c(-c2ccccc2)no[n+]1[O-]`, for which the AC50 is 0.398 µM (active).

As for `CCOc1cc2[nH]c(=O)n(CCC(=O)NCc3ccc(OC)cc3)c(=O)c2cc1OCC`, the AC50 result is “inactive”.

As to `CC1(C)O[C@H]2[C@@H](c3[nH]nc4c(=O)[nH]c(=O)[nH]c34)OC[C@H]2O1`, the activity, negative = inhibition was -11.5% [at 11.4 µM].

Turning to `COc1cccc(NC(=O)c2cc(-c3cccnc3)nc3c(Cl)cccc23)c1`, the AC50 was 8.91 µM (active).

For `CNC(=O)C(=O)NCCc1ccc(Cl)cc1`, the AC50 is 7.08 µM (active).

On to `C[N+](C)(C)CCCCCC[N+](C)(C)C`, for which the AC50 result is “inactive”.

`O=C(CSc1ccccc1C(=O)O)NCc1ccco1`: the AC50 result is “inactive”.

On to `COc1ccc(C(=O)NC(C)c2cc(OC)c(OC)cc2Br)cc1` (stereo not given), for which the AC50 was 14.1 µM (active).

Take `Cn1c(=O)n(CCC(=O)O)c2ccccc21`: the AC50 result was “inactive”.

On to `COC(=O)C1=C(NC(=O)c2cccc(OC)c2)CCS1`, for which the AC50 is 3.16 µM (active).

Turning to `O=C(c1ccco1)N1CCN(C(=O)c2nn3cccnc3c2Cl)CC1`, the AC50 result was “inactive”.

`CO/N=C(\C(=O)N[C@@H]1C(=O)N2C(C(=O)[O-])=C(C[N+]3(C)CCCC3)CS[C@@H]12)c1csc(N)n1`: the AC50 result was “inactive”.

Turning to `COC(=O)CNC(=O)CN1C(=O)N(c2ccccc2)C(N(O)C(=O)Nc2ccccc2)C1(C)C` (stereo not given), the AC50 entry was “inactive”.

As for `COC(=O)CCSc1cc([N+](=O)[O-])cc2c1c(C1OCCS1)nn2-c1ccccc1` (stereo not given), the AC50 is 28.2 µM (active).

Regarding `Nc1nc(SCc2ccccc2[N+](=O)[O-])c2[nH]cnc2n1`, the AC50 was 5.01 µM (active).

As for `CCc1c(O)nc2sc3ccccc3n2c1=O`, the AC50 was 15.8 µM (active).

As for `Cc1ccc(NCC(=O)N/N=C\c2ccc([N+](=O)[O-])o2)cc1`, the AC50 was 1.41 µM (active).

Turning to `COc1ccc(C(=O)N2CCC3(CC2)CN(C(=O)Nc2cccc(C#N)c2)C3)cc1`, the AC50 entry was “inactive”.

On to `Cc1nc2ncnn2c(C)c1CCC(=O)Nc1ccc(S(=O)(=O)N2CCCCCC2)cc1`, for which the AC50 result is “inactive”.

As for `COCC(=O)N1CCC2(CCCN(c3ncccn3)C2)CC1`, the AC50 entry was “inactive”.

Take `CCCCNC(=O)Cc1coc2ccc3ccccc3c12`: the AC50 is 4.47 µM (active).

Consider `COc1ccc(C(=O)N2CCC3(CC2)CN(c2ccncc2)C3)cc1`, for which the AC50 result is “inactive”.

With `CC(C)NC[C@H](O)c1ccc(NS(C)(=O)=O)cc1`, the AC50 entry is “inactive”.

`CCCNC(=O)OC[C@H]1O[C@@H](CCO/N=C2/[C@H]3O[C@@H]3[C@@H](O)[C@H]3[C@H]2CCn2c(=O)n(-c4ccccc4)c(=O)n23)C=C[C@@H]1Oc1ccc(OC)cc1`: the activity, negative = inhibition is -12.7% [at 11.4 µM].

Take `COc1ccc2c(c1OC)C(=O)OC2Nc1ncccc1C` (stereo not given): the AC50 entry is “inactive”.
